High-throughput results (PubChem)
A selection: hits, their analogues and other compounds. The true share with any hit is near 1.1%.
MOR-DOR inv ag-1 = inverse agonists of MOR-DOR heterodimerization, primary screen, cell-based, luminescence. Mu-type opioid receptor (Homo sapiens) + Delta-type opioid receptor (Homo sapiens), …. cell-based MOR-DOR heterodimer luminescence, inverse agonism. inhibition, % at 9.3 µM. 340,000 compounds, 0.21% hits. AID 504357, 2011; in the data active = inhibition above about 22%, passing the limit was not always enough;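 also: 0% = cells with DMSO and 100% = wells without cells with DMSO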
Bfl-1 A1 inh = caspase 3/7 activation in MEF A1-2A-BIM cells, primary screen, A1 inhibitor project, cell-based, luminescence, HTS. Caspase-Glo 3/7 luminescence, 3 h; percent of clofoctol response, vehicle zero. caspase activation, % (test concentration not listed). 330,000 compounds, 0.066% hits;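 active = over half of replicate activation scores above 10%, or exactly half above 10 with the replicate mean above 10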
HTR5A inv ctr = HTR5A inverse agonists in luminescence cell assay, primary screen, counter-screen for OPRM1-OPRD1 heterodimer inverse agonist project, full-deck HTS. 5-hydroxytryptamine receptor 5A (Homo sapiens), P47898. HTR5A cell line, inverse agonism. inhibition, % at 9.3 µM. 340,000 compounds, 0.083% hits; in the data active = inhibition mostly above about 23%, no sharp cut-off; inactive = mostly below about 18%;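 also: 0% = cells with DMSO and 100% = no-cell wells with DMSO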
MOR-DOR ag = agonists of OPRM1-OPRD1 heterodimerization, primary screen, cell-based, luminescence; 340,000 compounds, 0.3% hits; Mu-type opioid receptor (Homo sapiens) + Delta-type opioid receptor (Homo sapiens), …; AID 504326, 2011; activation, % at 9.3 µM; cells; in the data active = activation above about 18%;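 also: 0% = vehicle-treated cells and 100% = reference agonist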
HTR5A ag = HTR5A agonists in luminescence cell assay, primary screen, counter-screen for OPRM1-OPRD1 heterodimer agonist project, full-deck HTS; cell-based; AID 504692, 2011; 5-hydroxytryptamine receptor 5A (Homo sapiens), P47898; activation, % at 9.3 µM; 340,000 compounds, 0.61% hits; in the data active = activation mostly above about 9.5%, no sharp cut-off; inactive = mostly below about 7.6%;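 also: 0% = cells with vehicle only and 100% = reference agonist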
MOR-DOR inv ag-2 = inverse agonists of MOR-DOR heterodimerization, counter-screen for HTR5A inverse agonist project, cell-based, luminescence; shares compounds with HTR5A inv ctr; inhibition, % at 9.3 µM; 190 tested, under 10 active; U2OS counter-screen cells, complementation luminescence;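 also: 0% = cells with DMSO and 100% = wells without cells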
HTR5A inv confrm = HTR5A inverse agonists, retest of hits, confirmation, cell-based, luminescence; inhibition, % at 9.3 µM; AID 504916, 2011; HTR5A-expressing cells, inverse agonism; shares compounds with HTR5A inv ctr; 190 tested, under 10 active;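 also: 0% = cells with DMSO and 100% = no cells with DMSO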
An asterisk follows results filed as active; i = inactive; x = no result given. Unless noted, no rule for the calls is given here.

SMILES | MOR-DOR inv ag-1 | Bfl-1 A1 inh | HTR5A inv ctr | MOR-DOR ag | HTR5A ag | MOR-DOR inv ag-2 | HTR5A inv confrm
CS(=O)(=O)N(CC(=O)NCc1ccco1)c1cccc([N+](=O)[O-])c1 | 11 | 0 | 7 | -2 | -3 | x | x
Cn1c(N=Nc2ccc(N3CCOCC3)cc2)[n+](C)c2ccccc21 | 14 | x | 37* | -3 | -14 | -76 | -36
O=[N+]([O-])c1cc(/C=N/N/C(=N/c2ccccn2)c2ccccn2)ccc1O | 12 | 0 | 24* | -2 | -9 | 27 | -37
CCO[C@@H]1OC(C(=O)N2CCN(Cc3ccccc3)CC2)=C[C@H](c2ccc(Br)cc2)[C@H]1CCCO | 12 | 1 | 37* | -2 | -7 | 18 | 3
CCC1(C)Cc2ccccc2-c2c1c(=O)n(-c1ccc(C)cc1)c1nnnn21 (centres undefined) | 5 | 1 | 40* | -1 | -1 | -120 | -24
COCCOC(=O)C1=C(C)OC(N)=C(C#N)C1c1ccc2c(c1)OCO2 (centres undefined) | 11 | 0 | 33* | -2 | -9 | -26 | -14
O=C(/C=C/c1ccc(F)cc1)NC(=S)NNC(=O)[C@H]1C[C@@H]1c1ccccc1 | 20 | 0 | 48* | -4 | -12 | -40 | -56
Cc1cc(C2(c3ccc(O)c(C)c3)C(=O)N(C)c3ccc(Br)cc32)ccc1O | 11 | 0 | -20 | -2 | 5 | x | x
O=C(NN1C(=O)/C(=C/c2ccc(O)c([N+](=O)[O-])c2)SC1=S)c1ccccc1Cl | 26 | 0 | 28* | -5 | -3 | -71 | 1
Cc1ccccc1C1c2[nH]c3ccccc3c2C[C@H]2C(=O)N(C3CCN(Cc4ccccc4)CC3)CC(=O)N12 (some centres undefined) | -11 | 1 | 32* | 2 | -9 | -22 | -3
O=C1c2ccccc2-c2nnc(-c3ccc(O)cc3)cc21 | 18 | -8 | -7 | -4 | -2 | x | x
CCOc1cc(N2CCOCC2)c(OCC)cc1NC(=O)c1oc2ccccc2c1C | -11 | 0 | 24* | 2 | -8 | -30 | 4
COc1cccc(C(C(=O)NC(C)(C)C)N(C(=O)CCC(=O)Nc2cc(C)on2)C(C)C)c1OC (centres undefined) | 15 | 1 | 13 | -3 | -2 | x | x
N=C1C=CC(=C(c2ccc(N)cc2)c2ccc(N)cc2)C=C1 | -4 | x | 31* | 1 | -8 | -83 | -1
O=C(CNc1ccc(Br)cc1)c1ccccc1 | 13 | 0 | -18 | -3 | 1 | x | x
CC(=O)NC12CC3CC(C1)CC(C(=O)N1CCN(S(=O)(=O)c4ccccc4[N+](=O)[O-])CC1)(C3)C2 | 2 | 0 | 6 | 0 | -3 | x | x
CCCCNC(=O)N(O)C1N(/N=C/c2ccccc2OC)C(=S)SC1(C)C (centres undefined) | 10 | -1 | 7 | -2 | -2 | x | x
C=CCn1c(SCC(=O)Nc2ccc(F)cc2)nc2cc(C(=O)O)ccc2c1=O | 3 | 0 | 43* | -1 | 2 | -13 | -85
CN(C)/C=N/c1nc(-c2ccc3ccccc3c2)cs1 | 13 | -5 | -24 | -3 | 7 | x | x
CCC(=O)C1CCCN(C(=O)c2ccc(OC)c(OC3CCN(C(C)=O)CC3)c2)C1 (centres undefined) | 14 | 0 | 13 | -3 | 3 | x | x
COc1ccc(/C=C(\NC(=O)c2ccccc2Cl)C(=O)NCCCC(=O)O)cc1 | 16 | x | 31 | -3 | 6 | x | x
COc1cccc(C(=O)Nc2ccc(N3CCN(C(=O)c4cccs4)CC3)cc2)c1 | 4 | 0 | 33* | -1 | -14 | i | -13
COc1ccccc1NC(=O)CSc1n[nH]c(-c2ccccn2)n1 | 4 | 0 | 39* | -1 | -15 | -63 | -2
CCC(=O)NCCn1c(C)cc2ccccc21 | -1 | 0 | -17 | 0 | 6 | x | x
CC(=O)N1CCc2ccccc2C1CC(=O)O (centres undefined) | 6 | 0 | 43* | -1 | 2 | -13 | -14
SMILES | MOR-DOR inv ag-1 | Bfl-1 A1 inh | HTR5A inv ctr | MOR-DOR ag | HTR5A ag | MOR-DOR inv ag-2 | HTR5A inv confrm
O=C(Nc1nnc(-c2ccccc2)o1)c1nc2ccccc2s1 | 11 | 0 | 41* | -2 | -15 | i | 1
Cc1ccc(C2N(C)c3ccccc3-c3nc4ccccc4n32)o1 (centres undefined) | 7 | x | 2 | -1 | -2 | x | x
O=C(CN1CCOCC1)Nc1ncc(Cc2ccccc2Cl)s1 | 7 | 0 | 1 | -1 | 5 | x | x
CCn1c(-c2ccc(-c3ccccc3)cc2)c[nH]c1=S | 0 | -3 | 33* | 0 | -10 | -309 | -11
Brc1ccc(-c2nnc(-c3ccccc3Br)o2)cc1 | -16 | -5 | 40* | 3 | 7 | -49 | -7
Fc1ccc(-c2cc(C(F)(F)C(F)F)[nH]n2)cc1 | x | 0 | x | x | x | x | x
CCOc1ccccc1C1c2[nH]c3ccccc3c2C[C@H]2C(=O)N(C3CCN(Cc4ccccc4)CC3)CC(=O)N12 (some centres undefined) | 5 | 0 | 1 | -1 | 0 | x | x
O=C(CSc1nc2nn(-c3ccccc3)c(=O)c-2c2n1CCCCC2)Nc1ccccc1[N+](=O)[O-] | -9 | x | -10 | 1 | 4 | x | x
Cc1cc(C(=O)O)sc1C | 6 | 0 | 7 | -1 | 5 | x | x
O=C(NNC(=S)Nc1ccc(Br)cc1)c1ccccc1 | 16 | 1 | 11 | -2 | -6 | x | x
Cc1ccc(-c2csc3ncnc(SCc4ccc(C(=O)O)cc4)c23)cc1 | x | -1 | x | x | x | x | x
O=C(CCCn1c(=O)[nH]c2cc(Cl)ccc2c1=O)NC1CCCCCCC1 | 4 | 0 | 9 | -1 | 3 | x | x
O=[N+]([O-])c1ccc(/C=N/Nc2ccc3ccccc3c2)o1 | -51 | -1 | 28* | 7 | -11 | -71 | 18
CC(=O)N1c2ccccc2-c2nc3ccccc3n2C1C (centres undefined) | 17 | 1 | 32* | -4 | -8 | -8 | 0
CC1(C)C(c2ccccc2)=NC(c2ccccc2)N1O (centres undefined) | 18 | 2 | -23 | -4 | -3 | x | x
CSCCC(NS(=O)(=O)c1ccc(C)cc1)C(=O)N1CCN(C(C)=O)CC1 (centres undefined) | 11 | 0 | -6 | -2 | 1 | x | x
